Screens deposited in PubChem by National Center for Advancing Translational Sciences (NCATS).
PI5P4Ka inh = inhibitors of human PI5P4K alpha; PI5P4Kalpha enzyme, ADP-Glo luminescence, 60 min; stronger effect = lower value; AID 652105; P48426; max response, %; 330,000 compounds, 1.2% hits; active means max response of -50% or lower; inconclusive means between -30% and -50%; inactive means -30% or higher; further: value at the top dose of about 77 µM; on the % scale 0 is the no-effect control and ±100 the full control effect
Target sequence (P48426 whole entry, looked up): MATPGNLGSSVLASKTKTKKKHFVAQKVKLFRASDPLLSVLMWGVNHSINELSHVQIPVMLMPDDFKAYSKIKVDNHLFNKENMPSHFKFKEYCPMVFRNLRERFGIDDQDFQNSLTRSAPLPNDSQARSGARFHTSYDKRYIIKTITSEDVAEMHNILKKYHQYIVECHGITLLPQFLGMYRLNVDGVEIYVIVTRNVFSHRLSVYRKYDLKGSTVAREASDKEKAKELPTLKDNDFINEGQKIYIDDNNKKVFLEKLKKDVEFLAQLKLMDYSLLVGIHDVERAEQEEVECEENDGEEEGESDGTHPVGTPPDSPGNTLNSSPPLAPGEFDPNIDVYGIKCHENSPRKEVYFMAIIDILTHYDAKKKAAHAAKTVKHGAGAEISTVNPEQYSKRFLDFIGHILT
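ADP-Glo luminescence end-point read after a 60 min room-temperature kinase reaction of PI5P4Kalpha plus substrate, initiated with ATP at 5 microM final. Buffer: 0.038 M HEPES pH 7.4, EGTA, 0.1% CHAPS, 5% DMSO.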
JMJD2A Tudor = JMJD2A Tudor domain (human) inhibition | O75164 | AlphaScreen JMJD2A-Tudor / H3K4me3 peptide binding | Potency, µM (titrated, usually from 114 µM), for the others: top-dose activity change, negative = inhibition, hits mostly inhibitors | 390,000 compounds, 4.4% hits | AID 504339; further: potency means the concentration at half of the fitted maximal effect; on the % scale 0 is the no-effect control and ±100 the full control effect; nearly all actives have a fitted effect of over 50% in size
L3MBTL1 block = blocks human L3MBTL1; Q9Y468; AlphaScreen L3MBTL1–H3K9me1 peptide binding; Potency, µM (doses to about 57.1 µM), for the others: top-dose activity, negative = inhibition, actives largely listed as inhibitors; 230,000 compounds, 0.66% hits; AID 485360; further: potency means the concentration at half of the fitted maximal effect; on the % scale 0 is the no-effect control and ±100 the full control effect; nearly all actives have a fitted effect of over 60% in size
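First, the protein-peptide complex forms for 30 min at room temperature (L3MBTL1 50 nM, biotinylated H3K9me1 peptide 75 nM). Next, compounds are pin-transferred and incubated 30 min. Finally, AlphaScreen beads are added and read after 30 min.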
BAZ2B inh = BAZ2B (human) inhibition | AlphaScreen BAZ2B-H3K14Ac peptide displacement | Potency, µM (top dose mostly 114 µM), for inactives: at the highest dose activity change, negative = inhibition, hits mostly inhibitors | 360,000 compounds, 4.4% hits | AID 504333; further: potency means the concentration at half of the fitted maximal effect; on the % scale 0 is the no-effect control and ±100 the full control effect; nearly all actives have a fitted effect of over 60% in size
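Multi-concentration screen (max 110 uM) measuring displacement of acetylated histone H3 peptide from BAZ2B by AlphaScreen, using 50 nM protein, 50 nM peptide and 10 ug/mL streptavidin donor plus Ni-chelate acceptor beads.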
HP1b binding inh = blocks HP1-beta chromodomain binding to methylated histone tails | AlphaScreen HP1-beta / biotin-H3K9me3 peptide binding | P83916 | Potency, µM (top dose mostly 114 µM), inactives show at the top dose activity change, negative = inhibition, hits mostly inhibitors | AID 540317 | 390,000 compounds, 0.56% hits; further: potency means the concentration at half of the fitted maximal effect; nearly all actives have a fitted effect of over 70% in size
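Compound inhibition of the preformed complex between 50 nM HP1-beta and 50 nM biotinylated H3K9me3 peptide was read by AlphaScreen. Buffer was PBS pH 7.4 with 0.01% Tween-20. Incubations ran 30 min at room temperature, with 10 ug/mL donor/acceptor beads.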
G9a block = inhibitors of human histone lysine methyltransferase G9a; G9a H3K9 monomethylation, AlphaScreen, 2 h; 350,000 compounds, 8.8% hits; Q96KQ7; Potency, µM (highest dose often 102 µM), for the others: at the highest dose activity, negative = inhibition, usual class: inhibitors; further: potency means the concentration at half of the fitted maximal effect; on the % scale 0 is the no-effect control and ±100 the full control effect; nearly all actives have a fitted effect of over 75% in size
Target sequence (Q96KQ7 913-1193 limits assumed): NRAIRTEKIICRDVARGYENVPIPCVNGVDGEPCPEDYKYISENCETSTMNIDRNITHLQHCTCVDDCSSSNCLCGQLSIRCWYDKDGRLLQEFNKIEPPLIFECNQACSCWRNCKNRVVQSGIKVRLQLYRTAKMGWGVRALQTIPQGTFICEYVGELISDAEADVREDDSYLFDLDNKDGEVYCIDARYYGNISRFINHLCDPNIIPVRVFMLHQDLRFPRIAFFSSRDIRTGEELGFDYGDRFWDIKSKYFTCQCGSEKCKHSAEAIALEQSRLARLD
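G9a (20 nM) was preincubated 15 min with compound, then reacted 2 h at room temperature with 500 nM biotin-H3K9 peptide and 20 µM SAM. Monomethyl-H3K9 detected by AlphaScreen using anti-H3K9me1 antibody.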
The depositor's hits bear a star; [ ] = remark or other dose. Sampled rows, rich in hits. Any-hit rate of the full collection: about 11%. Unless noted, the call rests on the fitted dose curve; in most records, active means well fitted inhibition curve with a large enough effect; inconclusive means small, poorly fitted or top-dose-only effect; inactive means no such curve, though single readings can be large or run the other way.

Screening COc1cc(Cl)c(C)cc1NC(=O)CCc1c(C)nc2c3cccnc3nn2c1C returned JMJD2A Tudor 13%, BAZ2B inh -3%, HP1b binding inh 60% and G9a block 8%[59 µM].
`C=CCc1cc(/C=C/c2nc(O)c([N+](=O)[O-])c(=O)[nH]2)cc(OC)c1O` gave PI5P4Ka inh -64*, JMJD2A Tudor -26%[57.1 µM], L3MBTL1 block inconclusive, BAZ2B inh inconclusive, HP1b binding inh -6% and G9a block 50µM*.
`O=c1[nH]c2c(oc3ccccc32)c(=O)n1Cc1ccccc1` gave PI5P4Ka inh -8, JMJD2A Tudor -14%, BAZ2B inh 1%, HP1b binding inh 5% and G9a block 23%.
CCCCNC(=O)CCC(=O)N1CCN(C(c2ccccc2)c2ccccc2)CC1 was read as PI5P4Ka inh 4, JMJD2A Tudor -1%, L3MBTL1 block -1%, BAZ2B inh 79µM*, HP1b binding inh 69% and G9a block 2%.
`CCN1/C(=C2\OC(=S)N(C)C2=O)C=Cc2ccccc21` gave PI5P4Ka inh -2, JMJD2A Tudor -12%, HP1b binding inh 15% and G9a block 3%.
`CN(C)CCCN(Cc1ccccc1)C(=S)Nc1cccc(C(F)(F)F)c1` gave PI5P4Ka inh 2, JMJD2A Tudor -8%, L3MBTL1 block -4%, BAZ2B inh -6%, HP1b binding inh 33% and G9a block 71µM*.
For CCc1ccc(-c2cc(C)no2)cc1S(=O)(=O)NCc1ccc(OC)cc1 the results were JMJD2A Tudor 13%, BAZ2B inh 6%, HP1b binding inh 44% and G9a block 8%[59 µM].
For O=C(Nc1ccc(O)cc1)c1ccc2c(c1)C(=O)N(Cc1ccco1)C2=O the results were PI5P4Ka inh -57*, JMJD2A Tudor inconclusive, L3MBTL1 block inconclusive, BAZ2B inh inconclusive, HP1b binding inh -15% and G9a block -12%[59 µM].
For COc1ccc(OCC(=O)NCc2ccc3c(c2)CCN3C(=O)c2cccc(C)c2)cc1 the results were JMJD2A Tudor -31%, BAZ2B inh -23%, HP1b binding inh -4% and G9a block -14%[59 µM].
Screening O=S(=O)(CCCc1ccccc1)c1ncn[nH]1 returned PI5P4Ka inh 1, JMJD2A Tudor -32%, L3MBTL1 block 3%, BAZ2B inh 6%, HP1b binding inh 10% and G9a block -8%.
`O=C1CC2(CCCC2)CC(=O)N1CCCCNCC1COc2ccccc2O1` (stereo unspecified) gave G9a block 37%[59 µM].
For O=C(CSc1n[nH]c(-c2ccccc2)n1)N1CCN(c2ccc(F)cc2)CC1 the results were JMJD2A Tudor -22%, BAZ2B inh -11%, HP1b binding inh 7%[57 µM] and G9a block -2%[59 µM].
For CCCn1cnc2cc(NCc3ccc(Br)cc3)ccc21 the results were PI5P4Ka inh -4, JMJD2A Tudor 16µM*, BAZ2B inh 45µM*, HP1b binding inh inconclusive and G9a block 45µM*.
For Cc1cc(C)cc(NC(=O)Cn2c(C)cc(C)c(C#N)c2=O)c1 the results were JMJD2A Tudor 11%, BAZ2B inh 3%, HP1b binding inh 29% and G9a block 4%[12.7 µM].
`CC(=O)c1ccc(NC(=S)NCC(c2ccco2)N2CCCC2)cc1` (stereo unspecified) gave PI5P4Ka inh 1, JMJD2A Tudor -22%, BAZ2B inh -23%, HP1b binding inh 25% and G9a block 50µM*.
Screening O=C(C1=C(O)C(=O)N(Cc2ccco2)C1c1cccc([N+](=O)[O-])c1)c1ccco1 (stereo unspecified) returned PI5P4Ka inh -14, JMJD2A Tudor 50µM*, BAZ2B inh 5% and HP1b binding inh -13%.
`O=c1[nH]c2ccc(S(=O)(=O)Nc3ccccc3O)cc2[nH]1` gave PI5P4Ka inh -4, JMJD2A Tudor -8%, L3MBTL1 block -2%, BAZ2B inh -32%, HP1b binding inh 19% and G9a block 2.2µM*.
`O=C(CCCSc1nnc(-c2cccs2)n1CC1CCCO1)c1ccccc1` (stereo unspecified) gave PI5P4Ka inh -1, JMJD2A Tudor 79µM*, BAZ2B inh -5%, HP1b binding inh 34% and G9a block -45%[2.33 µM].
CCc1cc(-c2n[nH]c(C)c2-c2nc3ccccc3n2C)c(O)cc1O was read as PI5P4Ka inh 11, JMJD2A Tudor -32%, L3MBTL1 block -25%, BAZ2B inh inconclusive, HP1b binding inh 15% and G9a block -42%.
Screening CC(C)CN1CCCC2(CCN(S(=O)(=O)c3ccccc3)CC2)C1 returned G9a block 8%[12.7 µM].
Screening CC(C)CNc1oc(-c2ccccc2Cl)nc1C#N returned PI5P4Ka inh 8, JMJD2A Tudor -22%, L3MBTL1 block inconclusive, BAZ2B inh inconclusive, HP1b binding inh inconclusive and G9a block 40µM*.
Screening CC(=O)c1ccc(NC(=O)CC2Oc3ccc(C)cc3NC2=O)cc1 (stereo unspecified) returned JMJD2A Tudor -17%, BAZ2B inh -1%, HP1b binding inh 8% and G9a block -21%[59 µM].
C=CCn1c(-c2csc(-c3ccc(OC)c(OC)c3)n2)n[nH]c1=S was read as PI5P4Ka inh 1, JMJD2A Tudor 7.9µM*, L3MBTL1 block 10%, BAZ2B inh -8%, HP1b binding inh 24% and G9a block 2.2µM*.
`CC(C)c1ccc(NC(=S)NNC(=O)C2CC2)cc1` gave PI5P4Ka inh 0, JMJD2A Tudor -15%, L3MBTL1 block 9%, BAZ2B inh 10% and HP1b binding inh 46%.
For CCOC(=O)c1[nH]cnc1C(=O)Nc1ccc(Cl)cc1 the results were PI5P4Ka inh -9, JMJD2A Tudor -8%, L3MBTL1 block 6%, BAZ2B inh -15%, HP1b binding inh 34% and G9a block 3%.
For Cc1cc(C)c2c(=O)n(CC(=O)NCCCN3CCN(c4ccccc4F)CC3)sc2n1 the results were PI5P4Ka inh -77*, JMJD2A Tudor 1µM*, L3MBTL1 block -2%, BAZ2B inh inconclusive, HP1b binding inh 2.5µM* and G9a block 1.1µM*.
